Records with an inconclusive call do not appear. Active and inactive are the calls of the source. Unless noted, the call rests on the fitted dose curve; in most records, active means well fitted curve in the direction sought with a large enough effect; inconclusive means small, poorly fitted or top-dose-only effect, or another doubt; inactive means no such curve, though single readings can be large; an effect the other way counts as inactive or inconclusive.
Tests used:
[1] = target: DNA repair nuclease/redox regulator APEX1 (Homo sapiens) (UniProt P27695); assay: qHTS Validation Assay for Inhibitors of the Human Apurinic/apyrimidinic Endonuclease 1 (APE1) (AID 1705;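 further: TAMRA fluorescence gain over two minutes as APE1 cuts a quenched THF abasic duplex; series mostly up to about 57 µM; on the % scale 0 is the no-effect control and ±100 the full control effect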)
Procedure, shortened: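 Activity read as rising fluorescence (598 nm emission, 525 nm excitation) from incision of a TAMRA/BHQ-2 duplex carrying a THF abasic site (50 nM). Compound and enzyme sat 15 min at RT before substrate start; signal change between first and third 60-s reads.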

[2] = target: Endonuclease 4 (Escherichia coli (strain K12)) (UniProt P0A6C1); assay: Counterscreen for APE1 Inhibitors: qHTS Validation Assay for Inhibitors of Endonuclease IV (AID 1708); further: on the % scale 0 is the no-effect control and ±100 the full control effect
Procedure, shortened: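 Incision of a double-stranded 50 nM TAMRA/BHQ-2 abasic substrate was followed kinetically (525/598 nm, reads every 60 s) after 15 min enzyme–compound preincubation with 2 nM EndoIV in pH 7.5 Tris buffer with MgCl2, DTT and Tween-20; concentration-response format.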

[3] = qHTS for differential inhibitors of proliferation of Plasmodium falciparum line 7G8 (AID 1815);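 further: parasite growth measured after three days of incubation; plate controls were vehicle wells for no effect and reference inhibitor wells for full effect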
[4] = qHTS for differential inhibitors of proliferation of Plasmodium falciparum line GB4 (AID 1816); details: Potency: Plasmodium falciparum GB4 proliferation inhibition;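 further: parasite growth measured after 72 h incubation; 0% = vehicle DMSO and -100% = reference inhibitor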
[5] = qHTS for differential inhibitors of proliferation of Plasmodium falciparum line 3D7 (AID 1876);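 further: parasite growth measured after three days of culture; 0% = vehicle wells and -100% = reference inhibitor wells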
[6] = qHTS for differential inhibitors of proliferation of Plasmodium falciparum line D10 (AID 1877);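 further: parasites grown with compound for 72 h before DNA staining; plate controls were vehicle wells for no effect and reference inhibitor wells for full effect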
[7] = qHTS for differential inhibitors of proliferation of Plasmodium falciparum line W2 (AID 1883); details: Potency: Plasmodium falciparum W2 proliferation inhibition;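 further: parasites grown with compound for 72 h before lysis and staining; 0% = vehicle wells and -100% = control inhibitor wells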
[8] = qHTS for differential inhibitors of proliferation of Plasmodium falciparum line HB3 (AID 1886); details: Potency: Plasmodium falciparum HB3 proliferation inhibition;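 further: parasites grown with compound for 72 h before SYBR Green readout; plate controls were vehicle for no effect and reference inhibitor for full effect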
[9] = qHTS Assay for Modulators of Human Peripheral Myelin Protein 22 (PMP22) Expression/Activity (AID 1967; active means well fitted curve in the direction sought with a large enough effect in the signal ratio; the % refers to the signal ratio;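 further: 0% = untreated cells and 100% end not stated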)
Procedure, shortened: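 Readout is the corrected green/red luminescence ratio after 24 h compound exposure, normalised to untreated cells (0%). Engineered MSC80 mouse Schwann cells express green luciferase from the mouse Pmp22 promoter and red luciferase from EF-alpha as internal control.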

[10] = target: ATP-dependent DNA helicase Q1 (Homo sapiens) (UniProt P46063); assay: qHTS Validation Assay for Inhibitors of RecQ-Like Dna Helicase 1 (RECQ1) (AID 2353);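 further: plate controls were DMSO vehicle for no effect and enzyme-free control for full effect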
Procedure, shortened: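 RECQ1T1 50 nM; forked duplex (20 bp + 30-nt ss tails) 200 nM, ATP 2 mM final; pH 8.0, 2 mM MgCl2, 2.5 ug/ml poly(dI-dC); 15 min compound preincubation; discontinuous kinetic read over 2 h at RT.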

[11] = Validation screen for small molecules that induce DNA re-replication in MCF 10A normal breast cells (AID 463097); further: 0% is about no effect; nearly all actives have a fitted effect of over 60% in size
Procedure, shortened: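 Read-out is Hoechst total nuclear intensity by fluorescence scanning imager, flagging increased high-DNA-content nuclei. Compounds were incubated with MCF 10A cells for 48 hr (37 C, 5% CO2) before 40 min staining.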

[12] = Quantitative high throughput screen for delayed death inhibitors of the malarial parasite plastid, 96 hour incubation (AID 488745); further: series mostly up to about 29 µM; on the % scale 0 is the no-effect control and ±100 the full control effect; nearly all actives have a fitted effect of over 70% in size
Procedure, shortened: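 Decreased firefly luciferase luminescence indicates inhibited growth of reporter-integrated P. falciparum after two generations (96 h, 37 C, 5% CO2). Infected erythrocytes at 0.1% parasitemia, 2% hematocrit, in Albumax-supplemented RPMI 1640.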

[13] = target: M-phase phosphoprotein 8 (Homo sapiens) (UniProt Q99549); assay: qHTS Validation Assay for Inhibitors for MPP8 Chromodomain Interactions with Methylated Histone Tails (AID 488949);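 further: AlphaScreen signal from MPP8 chromodomain bound to biotinylated H3K9me3 peptide; top concentration of the series differs between compounds; on the % scale 0 is the no-effect control and ±100 the full control effect; nearly all actives have a fitted effect of over 55% in size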
Procedure, shortened: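 AlphaScreen proximity signal from streptavidin donor and Ni-chelate acceptor beads (10 ug/mL each) reported binding of MPP8 to trimethyl-K9 H3(1-18) peptide, both at 50 nM. The complex formed 30 min before a 30 min compound exposure at room temperature, in PBS pH 7.4.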

[14] = target: Thyrotropin receptor (Homo sapiens) (UniProt P16473); assay: qHTS Assay for Antagonists of the Thyroid Stimulating Hormone Receptor (AID 488980); further: series mostly up to about 58 µM; 0% is about no effect
Procedure, shortened: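 Inhibition of cAMP raised by EC80 TSH (4 nM final) was read by HTRF, with lysate cAMP competing against cAMP-d2 for cryptate antibody after 30 min at room temperature. The cells were transfected HEK293 held in phosphodiesterase inhibitor RO 20-1724 at 70 uM.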

[15] = target: Thyrotropin-releasing hormone receptor (Homo sapiens) (UniProt P34981); assay: qHTS for Small Molecule Agonists and Allosteric Enhancers of Human TRH Receptor: Validation Screen for Agonists (AID 493127;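 active means calcium activation more than 3 SD above the typical response in the agonist read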;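 further: intracellular calcium rise by fluo-8 fluorescence before TRH EC20 addition; 0% is about no effect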); details: TRH receptor agonist cell assay; at 2 µM; hits give high values
Procedure, shortened: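 Compound-evoked intracellular calcium release in fluo-8-loaded TRHR cells, read kinetically on FDSS (Ex 480/Em 530, 1 s/cycle) after 23 nL pintool transfer. Agonist phase preceded 10 nM TRH EC20 addition.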

[16] = target: Galactokinase (Homo sapiens) (UniProt P51570); assay: qHTS Validation Assay for Inhibitors of Human Galactokinase (GALK) (AID 493189); further: 0% is about no effect
Procedure, shortened: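 Inhibition was measured as remaining ATP, detected by luciferase luminescence after a 1 h room-temperature reaction. Final conditions: 5 nM GALK, 100 uM galactose, 35 uM ATP, pH 8.0 HEPES buffer.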

[17] = Validation screen for small molecules that induce DNA re-replication in SW480 colon adenocarcinoma cells (AID 504364); further: 0% is about no effect
Procedure, shortened: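 Image-based DNA content read-out: Hoechst stain 40 min, total nuclear fluorescence intensity (ex 405 nm, em 500-530 nm) after 48 h compound exposure of 250 SW480 cells/well at 37 C, 5% CO2, versus DMSO vehicle.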

[18] = target: Voltage-gated inwardly rectifying potassium channel KCNH2 (Homo sapiens) (UniProt Q12809); assay: qHTS Assay for Small Molecule Inhibitors of the Human hERG Channel Activity (AID 588834);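 further: top concentration of the series differs between compounds; on the % scale 0 is the no-effect control and ±100 the full control effect; lower thallium flux fluorescence means stronger hERG block; nearly all actives have a fitted effect of over 50% in size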
Procedure, shortened: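 hERG block measured as reduced thallium-dye (FluxOR) fluorescence after stimulation buffer addition, read over 2 min. Cells were hERG-BacMam-transduced U2OS exposed to compound ~10 min […]; concentration-response fitted with Hill equation for AC50.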

Sequence of ATP-dependent DNA helicase Q1 (Homo sapiens) (P46063 whole entry, looked up): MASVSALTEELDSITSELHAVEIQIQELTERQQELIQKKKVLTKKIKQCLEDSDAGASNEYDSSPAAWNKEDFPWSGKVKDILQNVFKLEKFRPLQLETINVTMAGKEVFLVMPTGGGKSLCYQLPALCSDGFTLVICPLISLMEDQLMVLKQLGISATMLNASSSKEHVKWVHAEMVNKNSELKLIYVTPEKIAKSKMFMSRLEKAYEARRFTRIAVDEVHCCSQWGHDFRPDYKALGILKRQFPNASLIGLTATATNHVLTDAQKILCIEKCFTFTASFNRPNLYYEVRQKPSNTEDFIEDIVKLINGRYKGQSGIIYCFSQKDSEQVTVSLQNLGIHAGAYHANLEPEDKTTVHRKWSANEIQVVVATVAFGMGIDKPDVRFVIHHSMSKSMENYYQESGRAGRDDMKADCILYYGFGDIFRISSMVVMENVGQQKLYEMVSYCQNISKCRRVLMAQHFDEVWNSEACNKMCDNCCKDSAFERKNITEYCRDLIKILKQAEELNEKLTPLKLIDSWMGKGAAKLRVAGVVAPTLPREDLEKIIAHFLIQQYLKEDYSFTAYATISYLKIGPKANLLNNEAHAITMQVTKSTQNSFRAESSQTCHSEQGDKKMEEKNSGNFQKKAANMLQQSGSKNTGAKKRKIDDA
Sequence of Galactokinase (Homo sapiens) (P51570 whole entry, looked up): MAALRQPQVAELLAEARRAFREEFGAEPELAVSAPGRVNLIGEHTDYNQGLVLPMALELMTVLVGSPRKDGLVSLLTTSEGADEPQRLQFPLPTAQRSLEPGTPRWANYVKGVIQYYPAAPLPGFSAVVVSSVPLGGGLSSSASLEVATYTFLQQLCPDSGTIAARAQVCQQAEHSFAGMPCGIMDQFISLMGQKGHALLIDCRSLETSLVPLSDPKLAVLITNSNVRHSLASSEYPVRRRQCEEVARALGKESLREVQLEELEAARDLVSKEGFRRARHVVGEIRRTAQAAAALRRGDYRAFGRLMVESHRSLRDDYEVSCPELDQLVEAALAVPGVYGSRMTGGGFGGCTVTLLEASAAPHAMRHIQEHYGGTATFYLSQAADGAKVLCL
Sequence of DNA repair nuclease/redox regulator APEX1 (Homo sapiens) (P27695 whole entry, looked up): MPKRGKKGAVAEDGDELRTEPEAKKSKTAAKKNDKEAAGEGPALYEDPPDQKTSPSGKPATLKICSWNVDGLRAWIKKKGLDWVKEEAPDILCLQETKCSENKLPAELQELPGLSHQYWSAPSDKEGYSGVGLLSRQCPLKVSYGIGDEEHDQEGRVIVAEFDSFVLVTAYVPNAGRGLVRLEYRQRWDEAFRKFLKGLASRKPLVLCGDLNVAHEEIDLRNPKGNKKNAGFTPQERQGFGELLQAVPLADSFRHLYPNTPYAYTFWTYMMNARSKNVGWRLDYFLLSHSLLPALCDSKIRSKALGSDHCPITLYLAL
Sequence of M-phase phosphoprotein 8 (Homo sapiens) (Q99549 whole entry, looked up): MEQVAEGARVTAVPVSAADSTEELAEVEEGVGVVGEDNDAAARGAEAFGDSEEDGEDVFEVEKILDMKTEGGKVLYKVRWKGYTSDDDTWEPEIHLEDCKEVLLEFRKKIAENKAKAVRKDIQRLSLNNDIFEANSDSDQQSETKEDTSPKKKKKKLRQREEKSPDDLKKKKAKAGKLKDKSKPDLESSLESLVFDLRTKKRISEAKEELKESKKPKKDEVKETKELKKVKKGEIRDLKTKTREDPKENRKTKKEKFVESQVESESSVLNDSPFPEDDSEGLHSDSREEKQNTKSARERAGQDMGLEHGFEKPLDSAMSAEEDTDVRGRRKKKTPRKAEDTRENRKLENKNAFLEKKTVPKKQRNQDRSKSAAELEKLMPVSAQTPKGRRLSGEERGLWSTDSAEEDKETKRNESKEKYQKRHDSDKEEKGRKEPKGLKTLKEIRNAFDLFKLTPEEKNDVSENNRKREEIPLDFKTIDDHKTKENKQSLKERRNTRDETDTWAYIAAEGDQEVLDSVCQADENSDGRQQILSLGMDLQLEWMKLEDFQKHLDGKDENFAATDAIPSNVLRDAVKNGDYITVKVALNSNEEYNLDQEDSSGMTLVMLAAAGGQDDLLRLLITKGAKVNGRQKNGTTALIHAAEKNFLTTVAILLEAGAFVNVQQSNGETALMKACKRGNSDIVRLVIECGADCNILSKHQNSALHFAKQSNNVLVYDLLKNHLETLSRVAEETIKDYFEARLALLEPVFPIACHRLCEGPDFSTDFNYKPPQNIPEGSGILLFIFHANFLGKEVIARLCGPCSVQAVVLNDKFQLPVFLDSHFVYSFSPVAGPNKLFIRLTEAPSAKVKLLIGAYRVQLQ
Sequence of Thyrotropin receptor (Homo sapiens) (P16473 whole entry, looked up): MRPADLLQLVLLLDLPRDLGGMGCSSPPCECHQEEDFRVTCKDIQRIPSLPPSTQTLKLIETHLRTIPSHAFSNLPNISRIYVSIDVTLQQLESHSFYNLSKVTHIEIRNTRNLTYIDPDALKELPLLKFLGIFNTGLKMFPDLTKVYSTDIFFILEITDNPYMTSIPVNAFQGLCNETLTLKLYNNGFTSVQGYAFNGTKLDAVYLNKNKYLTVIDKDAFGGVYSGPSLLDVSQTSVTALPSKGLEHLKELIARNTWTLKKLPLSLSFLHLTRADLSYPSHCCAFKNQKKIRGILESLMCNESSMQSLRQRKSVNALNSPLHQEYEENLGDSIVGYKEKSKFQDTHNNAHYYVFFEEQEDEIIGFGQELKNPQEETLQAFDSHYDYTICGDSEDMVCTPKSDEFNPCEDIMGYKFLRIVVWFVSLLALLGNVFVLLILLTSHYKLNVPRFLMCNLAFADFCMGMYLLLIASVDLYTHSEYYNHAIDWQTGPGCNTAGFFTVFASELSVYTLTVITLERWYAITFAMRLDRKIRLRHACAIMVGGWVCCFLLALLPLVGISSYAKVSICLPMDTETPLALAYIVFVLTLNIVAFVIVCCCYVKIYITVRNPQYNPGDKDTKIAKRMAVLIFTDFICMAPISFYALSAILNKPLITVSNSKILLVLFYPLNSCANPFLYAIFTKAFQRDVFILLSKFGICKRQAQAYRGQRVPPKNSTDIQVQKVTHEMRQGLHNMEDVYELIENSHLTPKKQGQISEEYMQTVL
Sequence of Thyrotropin-releasing hormone receptor (Homo sapiens) (P34981 whole entry, looked up): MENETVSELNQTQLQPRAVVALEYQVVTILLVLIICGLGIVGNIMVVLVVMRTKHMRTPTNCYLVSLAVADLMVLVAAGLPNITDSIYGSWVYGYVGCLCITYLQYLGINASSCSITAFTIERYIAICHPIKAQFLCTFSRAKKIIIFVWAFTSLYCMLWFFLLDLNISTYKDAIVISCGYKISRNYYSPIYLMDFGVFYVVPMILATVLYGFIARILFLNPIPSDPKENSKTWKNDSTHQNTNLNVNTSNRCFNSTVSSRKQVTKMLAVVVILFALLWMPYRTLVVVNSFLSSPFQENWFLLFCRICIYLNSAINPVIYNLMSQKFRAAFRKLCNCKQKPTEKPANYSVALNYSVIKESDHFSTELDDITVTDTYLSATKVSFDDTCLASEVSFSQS
Sequence of Voltage-gated inwardly rectifying potassium channel KCNH2 (Homo sapiens) (Q12809 whole entry, looked up): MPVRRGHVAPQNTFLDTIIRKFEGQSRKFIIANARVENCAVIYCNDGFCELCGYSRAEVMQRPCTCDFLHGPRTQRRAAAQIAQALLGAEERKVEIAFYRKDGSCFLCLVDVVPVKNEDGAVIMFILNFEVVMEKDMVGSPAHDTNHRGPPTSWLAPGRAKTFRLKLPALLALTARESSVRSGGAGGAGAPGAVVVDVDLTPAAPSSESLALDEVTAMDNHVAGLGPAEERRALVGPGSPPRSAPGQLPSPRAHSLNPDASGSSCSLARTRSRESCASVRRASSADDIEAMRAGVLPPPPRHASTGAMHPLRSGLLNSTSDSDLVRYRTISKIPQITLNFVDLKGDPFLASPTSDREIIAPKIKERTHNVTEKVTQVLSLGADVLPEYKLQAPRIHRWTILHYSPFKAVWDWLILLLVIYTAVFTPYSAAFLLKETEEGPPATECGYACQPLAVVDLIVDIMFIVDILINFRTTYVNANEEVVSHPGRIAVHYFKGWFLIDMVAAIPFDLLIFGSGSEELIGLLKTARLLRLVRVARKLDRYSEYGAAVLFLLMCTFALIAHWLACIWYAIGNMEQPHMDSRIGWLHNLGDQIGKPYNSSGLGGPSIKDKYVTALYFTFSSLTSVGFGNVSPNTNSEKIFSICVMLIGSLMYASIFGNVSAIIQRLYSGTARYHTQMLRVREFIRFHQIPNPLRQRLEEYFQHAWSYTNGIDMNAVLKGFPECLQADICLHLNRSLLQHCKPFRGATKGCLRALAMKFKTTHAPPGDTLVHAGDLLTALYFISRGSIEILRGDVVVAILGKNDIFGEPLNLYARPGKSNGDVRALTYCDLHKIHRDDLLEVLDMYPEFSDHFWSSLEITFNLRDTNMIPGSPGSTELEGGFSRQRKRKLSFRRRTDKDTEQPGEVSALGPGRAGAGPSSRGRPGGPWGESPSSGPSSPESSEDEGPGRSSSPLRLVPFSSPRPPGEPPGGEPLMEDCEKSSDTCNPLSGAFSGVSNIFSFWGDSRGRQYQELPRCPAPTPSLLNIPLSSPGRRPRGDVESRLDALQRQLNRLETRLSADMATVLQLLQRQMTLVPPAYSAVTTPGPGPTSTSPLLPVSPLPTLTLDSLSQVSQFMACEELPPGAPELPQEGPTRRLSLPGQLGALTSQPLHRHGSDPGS

Nc1ncnc2c1ncn2[C@@H]1O[C@H](COP(=O)(O)CP(=O)(O)OP(=O)(O)O)[C@H](O)[C@H]1O
inactive: Potency [1] | Potency [2] | Potency [3] | Potency [4] | Potency [5] | Potency [6] | Potency [7] | Potency [8] | outcome [9] | outcome [10] | Potency [11] | Potency [12] | Potency [13] | outcome [14] | activation [15] 1.25% | outcome [16] | outcome [17] | Potency [18]

Reference: PubChem BioAssay (NCATS)
